# Compound activity from PubChem BioAssay.
# Mtb betalactam: beta-lactam sensitization of Mtb H37Rv, H37Rv. hit rate 0.27% among 330,000. inhibition, % at 25 µM. M. tuberculosis H37Rv growth with meropenem, percent inhibition; call rule not given here;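 note: growth measured after seven days incubation then overnight dye step; 0% = bacteria only wells and 100% = bacteria with antibiotic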
# RecA splice inh: Mtb RecA intein splicing inhibitors, primary screen, biochemical, fluorescence, HTS. Protein RecA (Mycobacterium tuberculosis (strain ATCC 25618 / H37Rv)), P9WHJ3. cell-free RecA intein splicing. inhibition, % (no concentration beside the values). hit rate 0.75% among 290,000; in the data active = inhibition above about 30%;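 note: 0% = vehicle wells and 100% = reference inhibitor control wells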
# Target sequence (P9WHJ3 whole entry, looked up, canonical isoform): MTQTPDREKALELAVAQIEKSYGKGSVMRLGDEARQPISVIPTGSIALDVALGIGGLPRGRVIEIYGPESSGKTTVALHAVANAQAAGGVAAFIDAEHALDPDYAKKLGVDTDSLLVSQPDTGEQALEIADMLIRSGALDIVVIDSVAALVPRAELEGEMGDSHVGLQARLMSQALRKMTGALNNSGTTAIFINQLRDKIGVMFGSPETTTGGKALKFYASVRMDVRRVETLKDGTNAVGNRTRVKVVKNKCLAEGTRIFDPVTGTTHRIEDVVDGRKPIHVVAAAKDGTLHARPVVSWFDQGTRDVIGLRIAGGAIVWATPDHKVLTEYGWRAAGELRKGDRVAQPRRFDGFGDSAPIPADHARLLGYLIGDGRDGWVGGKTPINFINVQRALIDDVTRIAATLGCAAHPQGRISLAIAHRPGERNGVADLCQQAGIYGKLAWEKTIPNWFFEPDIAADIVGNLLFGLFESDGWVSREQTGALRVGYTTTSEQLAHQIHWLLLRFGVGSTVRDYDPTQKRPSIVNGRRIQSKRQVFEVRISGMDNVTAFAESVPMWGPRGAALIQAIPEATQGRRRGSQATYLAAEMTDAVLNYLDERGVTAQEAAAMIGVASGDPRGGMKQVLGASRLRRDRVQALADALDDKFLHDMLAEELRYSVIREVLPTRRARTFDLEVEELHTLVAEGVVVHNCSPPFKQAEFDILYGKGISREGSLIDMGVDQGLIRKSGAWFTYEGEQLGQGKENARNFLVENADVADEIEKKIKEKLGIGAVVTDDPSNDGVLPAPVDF
# Mtb FBA inh: Mtb FBA enzyme inhibitors, primary screen, biochemical, fluorescence, strain H37Rv | inhibition, % at 1 µM | hit rate 2.3% among 360,000 | purified M. tuberculosis FBA, fluorescence read-out | Fructose-bisphosphate aldolase (Mycobacterium tuberculosis (strain ATCC 25618 / H37Rv)), …; in the data active = inhibition above about 27%;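 note: 0% = vehicle and 100% = reference inhibitor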
# GDH-TPI counter-1: GDH-TPI coupling enzyme inhibitors, primary screen, artefact control for M. tuberculosis FBA inhibitor project, biochemical, absorbance, full deck; inhibition, % at 4.8 µM; hit rate 1.2% among 360,000; AID 588335, 2011; GDH-TPI coupled enzyme counterscreen, NADH absorbance;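 note: 0% = DMSO wells and 100% = wells lacking the enzyme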
# CCHF vOTU inh: CCHFV vOTU protease inhibitors, primary screen, biochemical, Pep-AMC substrate, fluorescence; Crimean-Congo hemorrhagic fever virus L polyprotein viral ovarian tumor (vOTU) protease …; inhibition, % at 11.5 µM; hit rate 0.55% among 370,000; AID 651958, 2012; note: 0% = vehicle wells with enzyme and 100% = no enzyme wells
# Mtb FBA confirm: M. tuberculosis aldolase blockers, biochemical, fluorescence, strain H37Rv, confirmation. shares compounds with Mtb FBA inh. purified M. tuberculosis FBA, fluorescence read-out. inhibition, % at 1 µM. hit rate 78% among 5,600; in the data active = inhibition above about 27%;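 note: 0% = vehicle wells and 100% = reference inhibitor wells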
# GDH-TPI counter-2: GDH-TPI coupling enzyme inhibitors, artefact control for M. tuberculosis FBA inhibitor project, biochemical, fluorescence, high throughput; shares compounds with Mtb FBA inh; GDH-TPI coupled enzyme counterscreen; inhibition, % at 1 µM; hit rate 81% among 5,600; in the data active = inhibition above about 10%
# Active calls of the source: *; nt = not tested or not shown; + = active, no number. Most compounds without a hit are left out; they make up all but 4.2% or so of the library. Cut-off read from the data, not from the text of the source, unless noted: active = inhibition above about 30%; inactive = the rest.
SMILES,Mtb betalactam,RecA splice inh,Mtb FBA inh,GDH-TPI counter-1,CCHF vOTU inh,Mtb FBA confirm,GDH-TPI counter-2
Cc1oc(-c2cccs2)nc1CSCC(=O)NC1CC1,-1,-1,35*,-6,-13,-2,-6
CCOc1ccc(-n2nc(C(=O)NCCOC)c3ccccc3c2=O)cc1,-4,nt,68*,6,8,+,191*
CCN(CC)C(=O)CC[C@@H]1CC[C@]2(CCCN(C(=O)c3ccco3)C2)O1,nt,nt,nt,nt,-3,nt,nt
CCOc1ccc(/C=N/n2cc(-c3ccccc3)[nH]c2=S)cc1,58,6,67*,29,4,89*,80*
CC(C)CCNC(=O)COc1ccc2c3c(c(=O)oc2c1)CCC3,5,1,11,20,-8,nt,nt
COc1ccc2oc(-c3ccccc3[N+](=O)[O-])cc(=O)c2c1,0,0,3,4,-3,nt,nt
O=C(OC1CCOC1=O)c1cc(-c2cccs2)nc2ccccc12 (stereo unspecified),-7,-49,44*,6,-90,9,2
Cc1cc2c(c(C)c1CCO)C(=O)[C@H](C)C2,-3,nt,4,2,-4,nt,nt
Cc1nn(-c2ccccc2)c(N)c1N=Nc1ccccc1,21,11,-4,13,20,nt,nt
COC(=O)[C@]12CCCCC=C1N(Cc1ccc(OC)cc1)C(=O)[C@@H]2CC(=O)N1CCSCC1,nt,nt,nt,nt,6,nt,nt
CCCCNc1c(-c2ccc(-c3ccc(OC)cc3)c(OC)c2)nc2ccccn12,93,nt,73*,23,-27,82*,59*
O=C(O)c1ccccc1O,-3,-2,46*,12,-2,7,-3
O[C@H](COc1ccccc1)CN1CCC(C(O)(c2ccccc2)c2ccccc2)CC1,nt,nt,nt,nt,-4,nt,nt
FC(F)(F)c1nc2nc(Cl)c(Cl)nc2[nH]1,nt,nt,5,26,-1,nt,nt
COC(=O)c1nn(-c2ccc3c(c2)OCO3)cc1O,67,-1,26,0,-23,nt,nt
COCCCNC(=O)c1cc2c(=O)n3cccc(C)c3nc2s1,0,-36,65*,19,-51,66*,47*
Cc1ccc([C@@H]2CC=C(C(=O)O)[C@H](c3ccc(Cl)cc3)N2S(=O)(=O)c2ccc(C)cc2)cc1,-10,nt,3,5,23,nt,nt
CCCCN(C)Cc1c(C)[nH]c2ccc(OCC)cc2c1=O,5,0,35*,27,-10,5,-5
Cc1cc(=O)cc(C)n1-c1ccc(O)cc1,-6,0,-1,0,-8,nt,nt
CNC(=S)N(CCCO)Cc1cc2cc3c(cc2[nH]c1=O)OCO3,-2,-2,30*,19,-27,85*,65*
Clc1ccc(CN2CCN(N=Cc3cccc(OCc4ccccc4)c3)CC2)cc1,nt,nt,nt,nt,9,nt,nt
CCCCCCN1CCS(=O)(=O)N(Cc2ccc(Cl)cc2)C(C(=O)OC)C1 (stereo unspecified),nt,nt,nt,nt,22,nt,nt
O=C(O)c1cc(OCc2ccccc2)cc(OCc2ccccc2)c1,9,-2,3,4,17,nt,nt
COc1cc(OC)c(NC2=CC(=O)C(=O)c3ccccc32)cc1Cl,0,-1,1,10,16,nt,nt
CCN(CC(=O)Nc1c(F)cccc1F)C(=O)Cc1ccccc1,-2,1,-2,-6,2,nt,nt
SMILES,Mtb betalactam,RecA splice inh,Mtb FBA inh,GDH-TPI counter-1,CCHF vOTU inh,Mtb FBA confirm,GDH-TPI counter-2
CCOC(=O)CCc1c(C)c2ccc(OCC(=O)OC(C)C)cc2oc1=O,8,-2,67*,13,-25,54*,41*
N#CCC[C@H]1CC[C@]2(CCCN(C(=O)c3ccc4ccccc4n3)C2)O1,nt,nt,nt,nt,-2,nt,nt
COc1ccc(-c2oc3ccccc3c2C(=O)OCc2ccccc2OC)cc1,10,0,73*,31*,-39,-7,-8
CC(=O)c1cc(-c2ccc(Oc3ccccc3)cc2)c(=O)n2c1CCC2,nt,nt,nt,nt,4,nt,nt
CC(=O)N1CCC2(CC1)CC(=O)c1cc(OCC(=O)N3CCC4(CC3)OCCO4)ccc1O2,-3,-15,58*,9,-94,27*,25*
Nc1[nH]c2cc(C(F)(F)F)ccc2c1C(=O)NCc1ccc(F)cc1,nt,nt,nt,nt,5,nt,nt
CCOC(=O)N1CCN(C(=O)c2cn(C)c(=O)c3c2c2ccccc2n3C)CC1,-6,-1,41*,16,-19,128*,108*
Cn1ccc2c(-c3ccc(CO)cc3)cc3c(c21)C1CCC3C1 (stereo unspecified),nt,nt,81*,nt,-33,+,+
CN(C)CCCOc1ccc(-c2ccc3nncn3c2)cn1,nt,nt,4,16,-10,nt,nt
O=C(O)CCN1C(=O)c2ccc(NC(=O)C(c3ccccc3)c3ccccc3)cc2C1=O,-3,-5,36*,10,-18,-4,-6
Nc1ccc(-c2nc3ncccc3o2)c(Cl)c1,-8,-1,91*,47*,-36,1,3
CCCc1cc(=O)n2c([nH]c3ccccc32)c1C#N,-5,-1,54*,0,-56,+,195*
Cc1cccc(-n2c(SCC(=O)Nc3nnc(C)s3)nnc2-c2ccoc2C)c1,6,1,46*,6,4,38*,31*
N#C/C(=C(/O)CCCl)c1ccccn1,-15,-315,59*,5,-117,87*,55*
Cc1nc2c(=O)n(C)c(=O)[nH]c2n1Cc1ccccc1,0,-2,16,8,-6,nt,nt
O=C(O)C(Oc1ccc2cc(-c3ccc(Cl)cc3)c(=O)oc2c1)c1ccccc1 (stereo unspecified),-6,-13,104*,4,-97,+,+
C=CCN(C)CC#CCCCCl,nt,nt,nt,nt,-2,nt,nt
Cc1cc2c(c(=O)n1CCc1ccccc1)C(c1ccco1)C(C#N)=C(N)O2 (stereo unspecified),2,-2,40*,6,-62,2,-3
C=CCNC(=O)CSc1ncc2c(n1)-c1c(csc1SC)CC2,2,-23,99*,11,-141,82*,59*
COc1ccc2c(c1)[C@@]1(OCCC=C[C@H]1C)C(=O)N2CC1CC1,nt,nt,nt,nt,-10,nt,nt
